This note sets out measurements from PubChem BioAssay.

Several values for one entry are separate records, joined by “and”; a condition that tells them apart may be missing. Identical values can stand only once.

A short description of this assay: Plasmodium falciparum growth inhibition, primary screen, strain 3D7, DAPI fluorescence, 100 nL (AID 1184).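 Also: parasites grown inside human red blood cells in medium with human serum.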 The settings on record: P. falciparum 3D7 growth, 3 d, higher = more signal.
As to `COC(=O)C1=C2N(Cc3ccccc3)C(C)=C(C(=O)OC)[C@@H](c3ccccc3)N2C(=O)[C@](O)(C(=O)OC)C1`, the z-score was 0.166 and -0.0932.
The value for `CCN1C(=O)[C@H]2[C@H]3[C@H](O)[C@H](O)CC(=NNC(=O)OCc4ccc(OC)cc4)[C@H]3CC[C@H]2C1=O` was 0.38.
In the case of `C=CCN(C(=O)C1N(C(C)(C)CO)C(=O)C2C(C(=O)O)C3C=CC21O3)C(C)(C)C` (stereo not given), the z-score was 0.214 and -0.208.
In the case of `CC(CO)N1C(=O)[C@@H]2C3C(=O)OCCC=C[C@H]3OC23C=CCN(C(C)(C)C)C(=O)[C@@H]13` (stereo not given in full) it was 0.35 and 0.567; in that of `C=CCN(Cc1ccccc1)C(=O)C1N(c2c(Cl)cccc2CO)C(=O)C2C(C(=O)O)C3C=CC21O3` (stereo not given), -0.0029 and -1.42; in that of `CC(C)=CCCC(C)=CCON=C1C[C@@H](O)[C@@H](O)[C@@H]2[C@@H]3C(=O)N([C@@H](C)c4ccccc4)C(=O)[C@@H]3CC[C@H]12`, -0.12.
The value for `CO[C@H]1COC(=O)CC=C[C@@H](C)COC(=O)[C@@H](OCc2ccccc2)C=C[C@@H]1C` was 0.56; that for `CC(=O)OC[C@H]1O[C@H](C#CC(C)(C)C)C=C[C@@H]1OC(C)=O` was 1.32; that for `CCOC(=O)C[C@H]1[C@H](OC(=O)c2ccccc2-c2ccccc2)[C@@H](NC(=O)c2ccccc2)c2cc(OCCCO)ccc2N1C(=O)c1ccc2ccccc2n1` was -0.345 and 0.0894.
Take `C=CCN(CCCC)C(=O)C1N(CCOCCO)C(=O)C2C(C(=O)O)C3C=CC21O3` (stereo not given): the z-score was 0.172 and 0.134.
In the case of `COC(=O)[C@@]1(Cc2ccccc2)[C@H]2c3cc(C(=O)N(C)C)n(Cc4ccc(C)c(F)c4F)c3C[C@H]2CN1C(=O)c1ccccc1` it was -1.74 and -1.65; in that of `COC(=O)C1=C(C)N(Cc2ccccc2)C2=C3C(=O)N(c4ccccc4)C(=O)[C@@H]3[C@@](O)(C(=O)OC)C(=O)N2[C@@H]1c1ccccc1`, -0.441 and 0.347; in that of `C=C(C)C(=O)OC[C@@H]1CN2[C@@H](CC[C@@H](C)[C@@H]2c2ccc(Br)cc2)C(=O)O1`, 0.693.
The value for `CC(C)=NO[C@@H](C)c1cc(-c2c(C)cc(C)cc2C)no1` was -0.876; that for `C=CCN(C(=O)C1N(CCCCCCO)C(=O)C2C(C(=O)O)C3C=CC21O3)C(C)(C)C` (stereo not given) was -0.0557 and 0.444.
In the case of `C=C[C@@H](OC)[C@H](O)c1ccc(OC)c(O)c1` it was -0.151 and -0.337; in that of `C=CCN(C(=O)C(c1cccs1)N(C(=O)/C=C\C(=O)O)C(C)(C)CO)c1ccc(OC)cc1` (stereo not given), -0.89 and 0.294.
As to `CCOC(=O)CCN1C(=O)[C@H]2[C@H]3[C@H](O)[C@H](O)CC(=NNC(=O)OCC)[C@@H]3CC[C@H]2C1=O`, the z-score came out at 2.07.
In the case of `COC(=O)C1=C(C)N(Cc2ccccc2)C2=C(C(C)=O)C[C@@](O)(C(=O)OC)C(=O)N2[C@@H]1c1ccccc1` it was 0.467 and 0.637; in that of `CC(C)=NOCc1ccc(-c2cn([C@@H]3COC[C@H]3O)nn2)cc1`, 1.76.
As to `CCOC(=O)[C@@H]1CC=C2CC1C(=O)N1CCC[C@@H]1[C@H]2O[Si](C)(C)C(C)(C)C` (stereo not given in full), the z-score is 1.82 and -0.618.
In the case of `C[C@@H]1CC[C@H]2C(=O)O[C@H](CN=[N+]=[N-])CN2[C@H]1c1ccc(Br)cc1` it was -2.02 and -0.068; in that of `Cc1cc2c(nc1C)CCCN2CC(O)CN1CCCc2nc(-c3ccc(Br)cc3)ccc21` (stereo not given), -0.614 and 0.112.
The value for `COC(=O)C1=C(C)N(Cc2ccccc2)[C@]23O[C@](C(=O)OC)(C(=O)N2[C@@H]1c1ccccc1)[C@H]1C(=O)N(c2ccccc2)C(=O)[C@H]13` was -0.391 and 1.02; that for `COC(=O)C1=C(C)N(Cc2ccccc2)C2=C3C(=O)N(C)C(=O)[C@@H]3[C@@](O)(C(=O)OC)C(=O)N2[C@@H]1c1ccccc1` was 0.557 and 0.251.
The value for `CO[C@@H]1COC(=O)[C@H](Cc2ccccc2)NC(=O)CC=C[C@@H](C)[C@H](OC)COC(=O)[C@@H](C)NC(=O)CC=C[C@H]1C` was -0.446 and 0.677; that for `CCOC(=O)NN=C1C[C@@H](O)[C@@H](O)[C@@H]2[C@@H]3C(=O)N(Cc4ccccc4)C(=O)[C@@H]3CC[C@@H]12` was -0.647; that for `C=CCN(C(=O)C1N(c2c(Cl)cccc2CO)C(=O)C2C(C(=O)O)C3C=CC21O3)C(C)(C)C` (stereo not given) was -1.76 and 0.0813.
For `CO[C@@H]1COC(=O)CC=C[C@H](C)[C@@H](NS(=O)(=O)c2ccc(C)cc2)COC(=O)CC=C[C@@H]1C`, the z-score was 0.707 and -0.283.
For `Cc1ccc(S(=O)(=O)OC[C@@H]2CN3[C@@H](CC[C@@H](C)[C@@H]3c3ccc(Br)cc3)C(=O)O2)cc1`, the z-score is -0.17 and -0.013.
In the case of `COC(=O)C1=C(C)N(Cc2ccccc2)[C@]23O[C@](C(=O)OC)(C(=O)N2[C@@H]1c1ccccc1)[C@H]1C(=O)N(C)C(=O)[C@H]13` it was -0.979 and 0.027.
In the case of `COC(=O)[C@H](C)NC(=O)CCC1CC(OC(=O)NCCc2ccc(F)cc2)CC2(CCCC(COC(=O)NCCCN3CCCC3=O)O2)O1` (stereo not given in full) it was -1.9.
For `C#CCCCON=C1C[C@@H](O)[C@@H](O)[C@@H]2[C@@H]3C(=O)N(C4CCCCC4)C(=O)[C@@H]3CC[C@H]12`, the z-score amounted to 1.43.
The value for `C=CC[C@@H](O)c1ccc(OCCO)cc1` was 0.667 and 0.717; that for `C=CCN(C(=O)C(c1cccs1)N(C(=O)/C=C\C(=O)O)c1c(Cl)cccc1CO)c1ccc(OC)cc1` (stereo not given) was 0.734 and 1.62; that for `CCCC[C@@H]1CN2[C@H](c3ccc(Br)cc3)[C@@H](C)CC[C@H]2C(=O)O1` was -0.0735 and 0.113.
The value for `CO[C@@H]1COC(=O)CC=C[C@H](C)COC(=O)[C@H](C)NC(=O)CC=C[C@H]1C` was -0.233.
The value for `C[C@@H]1CC[C@H]2C(=O)N3[C@@H](CC[C@@H](C)[C@@H]3c3ccc(-c4ccco4)cc3)C(=O)N2[C@H]1c1ccc(-c2ccco2)cc1` was 0.376 and 0.75.
On to `CCCCCN1CC=CC23O[C@@H]4C=CCCOC(=O)C4[C@H]2C(=O)N(C(C)CO)[C@@H]3C1=O` (stereo not given in full), for which the z-score was -0.165 and -0.358.
In the case of `CO[C@H]1COC(=O)CC=C[C@H](C)[C@H](OC)COC(=O)[C@@H](C)COC(=O)CC=C[C@@H]1C` it was 0.298 and 0.795.
